This note sets out measurements from PubChem BioAssay (NCATS).

The target of assay [1] is Cytochrome P450 1A2 (Homo sapiens) (UniProt P05177). Kind of assay: p450-cyp1a2 (AID 410; calls by dose curve; also: potency is read from the fitted curve at half-maximal effect). In outline:
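Luminescent readout of luciferin formed from Luciferin-ME by human CYP1A2; data normalized against complete inhibition by 57 uM furafylline. Enzyme 20nM, substrate 100uM at Km, 100mM KPO4 buffer, 60 min reaction at room temperature.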

The target in assay [2] is Glucocorticoid receptor (Homo sapiens) (UniProt P04150). Kind of assay: GR-GFP Redistribution (AID 450;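 active = compounds whose dose series gives a full or clear partial fitted curve of increased nuclear translocation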; also: potency is read from the fitted curve at half-maximal effect). The conditions noted are these: U2OS GR-GFP nuclear translocation, laser cytometry, 2 h.
Sequence of Glucocorticoid receptor (Homo sapiens) (P04150 whole entry, looked up): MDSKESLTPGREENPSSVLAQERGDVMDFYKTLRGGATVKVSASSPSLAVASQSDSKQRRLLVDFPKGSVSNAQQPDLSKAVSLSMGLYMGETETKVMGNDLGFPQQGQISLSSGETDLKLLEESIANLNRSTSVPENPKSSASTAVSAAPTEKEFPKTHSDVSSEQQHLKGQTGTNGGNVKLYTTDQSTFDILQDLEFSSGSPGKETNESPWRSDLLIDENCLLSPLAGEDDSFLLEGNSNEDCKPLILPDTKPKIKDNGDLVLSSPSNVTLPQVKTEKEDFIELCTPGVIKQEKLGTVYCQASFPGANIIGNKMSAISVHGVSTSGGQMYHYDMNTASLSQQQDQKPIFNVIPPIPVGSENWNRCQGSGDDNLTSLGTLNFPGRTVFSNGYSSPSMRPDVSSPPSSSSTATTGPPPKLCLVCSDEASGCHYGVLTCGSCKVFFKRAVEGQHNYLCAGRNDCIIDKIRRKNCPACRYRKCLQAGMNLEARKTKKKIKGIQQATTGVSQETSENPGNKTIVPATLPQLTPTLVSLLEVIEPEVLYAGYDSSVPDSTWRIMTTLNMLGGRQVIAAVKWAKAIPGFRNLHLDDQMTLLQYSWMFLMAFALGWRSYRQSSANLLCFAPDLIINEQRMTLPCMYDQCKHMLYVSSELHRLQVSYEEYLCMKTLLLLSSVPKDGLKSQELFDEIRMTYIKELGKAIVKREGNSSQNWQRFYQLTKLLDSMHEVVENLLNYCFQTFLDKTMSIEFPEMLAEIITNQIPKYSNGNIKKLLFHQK
Assay [3] shares this target. Kind of assay: GR-EFC Redistribution (AID 451; calls by dose curve; also: potency is read from the fitted curve at half-maximal effect). The conditions noted are these: CHO-K1 GR-EFC translocation, beta-gal luminescence, 2 h. The method in brief:
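CHO-K1 cells stably expressing nuclear-localized β-gal enzyme acceptor and GR fused C-terminally to the enzyme donor fragment; ligand-driven nuclear translocation restores β-gal by complementation. Compounds titrated up to 46 uM final, 2 h at 37 °C; luminescence read.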

The target in assay [4] is Mitogen-activated protein kinase 10 (Mus musculus) (UniProt Q61831). The assay is described as follows: JNK3 AlphaScreen Assay (AID 530; active = well fitted curve in either direction with a large enough effect, not every such curve was filed as active;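 also: kinase came from lysate of stimulated human HepG2 cells; signal reports phosphorylation of biotinylated GST-cJun 1-79 at Ser73 with 10 µM ATP; series mostly up to about 57 µM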). The method in brief: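 Inhibitors reduce antibody binding to phosphorylated biotin-cJun, lowering AlphaScreen luminescence. Lysates from HepG2 cells pre-activated by IL-1beta plus TNF-alpha supplied JNK3; compounds were titrated.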
The target of assay [5] is Cytochrome P450 2C9 (Homo sapiens) (UniProt P11712). Kind of assay: qHTS Assay for Inhibitors and Substrates of Cytochrome P450 2C9 (AID 883). Also: potency is read from the fitted curve at half-maximal effect; nearly all actives have a fitted effect of over 60% in size. The method in brief: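 Human CYP2C9 (10nM) hydroxylated Luciferin-H (100uM, at its KM) to luciferin in 25mM KPO4. Compound was preincubated 10 min at 37C, then NADPH regeneration started a 60 min reaction at 37C. Luminescence was read after detection reagent, normalized to 57uM sulphaphenazole.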
For orientation: Quantitative high-throughput screening tests each substance at several concentrations.

The target in assay [6] is Cytochrome P450 3A4 (Homo sapiens) (UniProt P08684). The assay is described as follows: qHTS Assay for Activators of Cytochrome P450 3A4 (AID 885). Also: nearly all actives have a fitted effect of over 65% in size. The method in brief:
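20nM CYP3A4 + 25uM Luciferin-PPXE (=KM), 200mM KPO4; cpd 10 min RT; NADPH regen, 60 min RT; stop w/ detection buffer, 20 min; luminescence. Normalized to 57 uM ketoconazole.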

The target in assay [7] is Cytochrome P450 2C19 (Homo sapiens) (UniProt P33261). Kind of assay: qHTS Assay for Inhibitors and Substrates of Cytochrome P450 2C19 (AID 899). Also: potency is read from the fitted curve at half-maximal effect; nearly all actives have a fitted effect of over 60% in size. The method in brief: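 Human CYP2C19 (5nM) with Luciferin-H EGE at 10uM (its KM) in 50mM KPO4 was preincubated with compound for 10 min at 37C. NADPH regeneration started a 60 min 37C reaction. Luciferin was read by luminescence, normalized to 57uM ketoconazole.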
Sequence of Cytochrome P450 2C19 (Homo sapiens) (P33261 whole entry, looked up): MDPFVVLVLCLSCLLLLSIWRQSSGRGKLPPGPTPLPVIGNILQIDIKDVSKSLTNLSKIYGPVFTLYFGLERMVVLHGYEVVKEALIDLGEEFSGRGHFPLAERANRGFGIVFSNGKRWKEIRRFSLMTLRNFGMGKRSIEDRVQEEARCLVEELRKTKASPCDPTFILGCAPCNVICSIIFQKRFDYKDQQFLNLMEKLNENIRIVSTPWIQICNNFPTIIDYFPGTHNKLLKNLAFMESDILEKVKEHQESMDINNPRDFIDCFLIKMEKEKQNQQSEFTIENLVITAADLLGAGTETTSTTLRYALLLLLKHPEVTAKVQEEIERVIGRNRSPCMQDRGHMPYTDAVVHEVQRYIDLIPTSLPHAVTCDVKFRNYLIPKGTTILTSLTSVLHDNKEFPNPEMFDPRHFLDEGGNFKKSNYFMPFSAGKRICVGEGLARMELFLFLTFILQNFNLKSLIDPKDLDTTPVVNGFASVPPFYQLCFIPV

For assay [8], the target named is DNA dC->dU-editing enzyme APOBEC-3G (Homo sapiens) (UniProt Q9HC16). The assay is described as follows: qHTS for inhibitors of Vif-A3G interactions: Validation (AID 588379). The method in brief:
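HeLa cells stably expressing Vif and A3G-eYFP, 700 cells/well, incubated overnight at 37 deg C, then exposed to compound overnight at 37 deg C. Inhibition of Vif-mediated degradation read as increased yellow fluorescence (Ex 488/Em 500-530) by laser-scanning cytometry.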

The test system of assay [9] is Zika virus NS2B-NS3 protease. Kind of assay: Primary screen GU AMC qHTS for Zika virus inhibitors (AID 1347154). Also: nearly all actives have a fitted effect of over 70% in size. The method in brief:
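Unlinked Zika NS2B hydrophilic domain/NS3 protease domain noncovalent complex (25 nM final) in 10 mM Tris-HCl pH 8.0, 0.01% Tween 20, with AMC peptide substrate. Fluorescence (ex 340, em 450 nm) change over 15 min, room temperature; percent inhibition fitted to 4-parameter Hill equation.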

The nature of assay [10]: Primary qHTS for small molecule stabilizers of the endoplasmic reticulum resident proteome: Secreted ER Calcium Modulated Protein (SERCaMP) assay (AID 1508630). The method in brief:
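GLuc-SERCaMP-expressing SH-SY5Y cells, pretreated 16 h with compound, are challenged with thapsigargin to empty ER calcium stores; after 4 h, coelenterazine is added directly to the medium and luminescence is imaged.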

Assay [11] has as its target 3',5'-cyclic-AMP phosphodiesterase 4B (Homo sapiens) (UniProt Q07343). The assay is described as follows: qHTS Assay for Inhibitors of PDE-IV (AID 607; active = well fitted activation curve with a large enough effect in the main read-out, with a control signal flat, not every such curve was filed as active). In outline:
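ACTOne HEK293 cells carry a modified cAMP-gated CNG channel and express endogenous PDE4; plated 1000 cells/well, compounds up to 22.9 uM final. Membrane-potential dye fluorescence (ex 535/em 590) was read; parental cells received 10 uM forskolin + 100 uM RO 20-1724.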

The target in assay [12] is Cytochrome P450 2D6 (Homo sapiens) (UniProt P10635). The assay is described as follows: qHTS Assay for Inhibitors and Substrates of Cytochrome P450 2D6 (AID 891). Also: potency is read from the fitted curve at half-maximal effect; nearly all actives have a fitted effect of over 60% in size. The method in brief:
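Human CYP2D6 (5 nM) with 30 uM Luciferin-ME EGE (at Km) in 100 mM KPO4, compound preincubated 10 min, then NADPH regeneration system for 60 min at room temperature. Luciferin read by luminescence; normalized to 1.43 uM quinidine.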

The target of assay [13] is Ubiquitin carboxyl-terminal hydrolase 1 (Homo sapiens) (UniProt O94782). Kind of assay: Inhibitors of USP1/UAF1: Pilot qHTS (AID 504865). Also: nearly all actives have a fitted effect of over 35% in size. Also: potency is read from the fitted curve at half-maximal effect. In outline:
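Enzyme-free wells gave the negative control, while test wells held 1nM USP1/UAF1 preincubated with compound for 15 min at room temperature. Ub-Rho at 150nM final started the reaction, and fluorescence at 480/540 nm was recorded kinetically.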

The target in assay [14] is Cytochrome P450 3A4 (Homo sapiens) (UniProt P08684). Kind of assay: qHTS Assay for Inhibitors and Substrates of Cytochrome P450 3A4 (AID 884). Also: potency is read from the fitted curve at half-maximal effect; nearly all actives have a fitted effect of over 50% in size. In outline:
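20 nM human CYP3A4 with 25 uM Luciferin-PPXE (at KM) in 200 mM KPO4, preincubated 10 min with compound; NADPH regeneration started a 60 min RT reaction. Luciferin detected by luminescence, normalized to 57 uM ketoconazole as full inhibition.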

Assay [15] is described as follows: qHTS for Inhibitors of the vitamin D receptor (VDR): Hit Validation using a Texas Red Assay (AID 602201). Also: potency is read from the fitted curve at half-maximal effect. Particulars: VDR coregulator binding, Texas Red fluorescence polarization; agonist-bound VDR ligand-binding domain. In outline:
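Fluorescence polarization (Ex 595/Em 615 nm) of Texas Red (7 nM) with 1.5 uM VDR-LBD and LG19078 (final concentrations). Compounds were incubated for 2 hours at room temperature.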

Unmarked numbers belong to inactive results. Results filed as inconclusive are left out. Active and inactive are the calls of the source. Unless noted, calls follow the shape of the dose curve; as a rule, active = well fitted curve in the direction sought with a large enough effect; inconclusive = small, poorly fitted or top-dose-only effect, or another doubt; inactive = no such curve, though single readings can be large; an effect the other way counts as inactive or inconclusive. Bounds are passed on as bounds.

Sequence of 3',5'-cyclic-AMP phosphodiesterase 4B (Homo sapiens) (Q07343 whole entry, looked up): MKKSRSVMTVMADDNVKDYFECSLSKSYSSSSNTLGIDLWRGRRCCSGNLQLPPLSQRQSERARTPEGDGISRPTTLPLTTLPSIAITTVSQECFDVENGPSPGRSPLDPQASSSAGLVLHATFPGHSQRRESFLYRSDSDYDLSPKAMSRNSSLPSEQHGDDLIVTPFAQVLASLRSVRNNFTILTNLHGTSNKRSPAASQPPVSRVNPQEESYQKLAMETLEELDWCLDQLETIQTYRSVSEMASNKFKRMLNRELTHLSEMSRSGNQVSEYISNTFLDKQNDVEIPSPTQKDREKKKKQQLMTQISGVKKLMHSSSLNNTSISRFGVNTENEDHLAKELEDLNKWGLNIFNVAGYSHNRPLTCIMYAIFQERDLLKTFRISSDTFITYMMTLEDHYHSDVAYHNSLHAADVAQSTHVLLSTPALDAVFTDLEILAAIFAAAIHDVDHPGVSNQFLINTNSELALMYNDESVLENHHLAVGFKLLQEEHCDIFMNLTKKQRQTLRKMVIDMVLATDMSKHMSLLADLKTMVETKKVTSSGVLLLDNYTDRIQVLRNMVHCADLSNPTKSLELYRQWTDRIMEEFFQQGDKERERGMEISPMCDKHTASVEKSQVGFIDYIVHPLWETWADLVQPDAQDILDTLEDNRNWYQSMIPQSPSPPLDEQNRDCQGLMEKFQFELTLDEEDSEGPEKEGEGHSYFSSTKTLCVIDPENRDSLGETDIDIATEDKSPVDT
Sequence of DNA dC->dU-editing enzyme APOBEC-3G (Homo sapiens) (Q9HC16 whole entry, looked up): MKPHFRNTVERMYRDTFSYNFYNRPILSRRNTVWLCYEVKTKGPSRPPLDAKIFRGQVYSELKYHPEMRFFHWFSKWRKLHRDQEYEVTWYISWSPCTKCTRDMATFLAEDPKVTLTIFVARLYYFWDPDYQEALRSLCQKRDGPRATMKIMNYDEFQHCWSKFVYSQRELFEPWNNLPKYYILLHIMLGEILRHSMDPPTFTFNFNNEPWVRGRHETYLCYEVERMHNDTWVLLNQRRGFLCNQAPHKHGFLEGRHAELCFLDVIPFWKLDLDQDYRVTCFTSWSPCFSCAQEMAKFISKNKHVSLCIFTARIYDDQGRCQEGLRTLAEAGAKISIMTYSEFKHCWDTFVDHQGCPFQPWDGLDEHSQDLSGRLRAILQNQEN
Sequence of Cytochrome P450 2D6 (Homo sapiens) (P10635 whole entry, looked up): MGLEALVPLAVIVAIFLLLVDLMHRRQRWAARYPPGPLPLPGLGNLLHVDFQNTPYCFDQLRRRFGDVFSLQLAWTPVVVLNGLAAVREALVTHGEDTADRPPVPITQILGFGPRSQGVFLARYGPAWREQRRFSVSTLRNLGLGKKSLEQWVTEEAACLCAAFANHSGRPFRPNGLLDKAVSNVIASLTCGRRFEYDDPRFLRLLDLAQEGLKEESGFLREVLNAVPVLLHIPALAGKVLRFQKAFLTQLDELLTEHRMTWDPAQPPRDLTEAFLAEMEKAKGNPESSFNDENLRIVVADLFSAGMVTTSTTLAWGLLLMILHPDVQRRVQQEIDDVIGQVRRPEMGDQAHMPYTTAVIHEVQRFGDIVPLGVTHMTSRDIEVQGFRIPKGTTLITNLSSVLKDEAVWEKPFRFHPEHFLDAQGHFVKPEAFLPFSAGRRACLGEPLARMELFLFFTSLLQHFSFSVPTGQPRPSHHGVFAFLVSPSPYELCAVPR
Sequence of Ubiquitin carboxyl-terminal hydrolase 1 (Homo sapiens) (O94782 whole entry, looked up): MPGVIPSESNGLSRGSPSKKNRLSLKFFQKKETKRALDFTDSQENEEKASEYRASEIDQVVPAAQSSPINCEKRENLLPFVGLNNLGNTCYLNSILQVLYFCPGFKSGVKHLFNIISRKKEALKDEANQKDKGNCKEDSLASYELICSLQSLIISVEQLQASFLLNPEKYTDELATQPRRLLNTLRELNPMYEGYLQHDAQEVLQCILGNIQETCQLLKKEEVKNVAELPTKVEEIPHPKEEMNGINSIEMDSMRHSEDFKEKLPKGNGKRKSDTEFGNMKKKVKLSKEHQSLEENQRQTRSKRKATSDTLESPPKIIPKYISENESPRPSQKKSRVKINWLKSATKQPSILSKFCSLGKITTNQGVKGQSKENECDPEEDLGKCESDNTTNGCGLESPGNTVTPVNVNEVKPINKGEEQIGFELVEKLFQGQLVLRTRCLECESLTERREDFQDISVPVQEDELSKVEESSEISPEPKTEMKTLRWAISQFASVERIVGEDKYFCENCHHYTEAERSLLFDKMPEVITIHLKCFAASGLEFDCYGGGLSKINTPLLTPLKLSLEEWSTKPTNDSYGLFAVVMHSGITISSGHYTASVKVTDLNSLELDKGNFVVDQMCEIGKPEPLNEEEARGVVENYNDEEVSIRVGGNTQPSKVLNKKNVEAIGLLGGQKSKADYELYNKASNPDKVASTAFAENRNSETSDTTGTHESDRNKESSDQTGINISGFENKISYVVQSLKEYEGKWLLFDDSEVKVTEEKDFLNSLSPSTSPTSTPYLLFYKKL
Sequence of Cytochrome P450 3A4 (Homo sapiens) (P08684 whole entry, looked up): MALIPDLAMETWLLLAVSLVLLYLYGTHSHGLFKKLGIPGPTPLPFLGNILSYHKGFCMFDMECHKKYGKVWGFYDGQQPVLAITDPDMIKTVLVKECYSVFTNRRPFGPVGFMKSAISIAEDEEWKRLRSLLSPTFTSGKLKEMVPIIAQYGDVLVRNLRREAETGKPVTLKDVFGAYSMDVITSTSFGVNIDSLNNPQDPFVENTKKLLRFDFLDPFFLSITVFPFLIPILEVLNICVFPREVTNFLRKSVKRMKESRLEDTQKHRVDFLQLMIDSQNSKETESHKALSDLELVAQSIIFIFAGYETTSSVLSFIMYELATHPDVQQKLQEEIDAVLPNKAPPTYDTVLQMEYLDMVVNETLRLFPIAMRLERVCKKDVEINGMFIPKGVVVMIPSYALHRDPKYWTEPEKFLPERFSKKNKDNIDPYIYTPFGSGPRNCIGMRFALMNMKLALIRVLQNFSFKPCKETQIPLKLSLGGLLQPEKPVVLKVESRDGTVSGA
Sequence of Cytochrome P450 1A2 (Homo sapiens) (P05177 whole entry, looked up): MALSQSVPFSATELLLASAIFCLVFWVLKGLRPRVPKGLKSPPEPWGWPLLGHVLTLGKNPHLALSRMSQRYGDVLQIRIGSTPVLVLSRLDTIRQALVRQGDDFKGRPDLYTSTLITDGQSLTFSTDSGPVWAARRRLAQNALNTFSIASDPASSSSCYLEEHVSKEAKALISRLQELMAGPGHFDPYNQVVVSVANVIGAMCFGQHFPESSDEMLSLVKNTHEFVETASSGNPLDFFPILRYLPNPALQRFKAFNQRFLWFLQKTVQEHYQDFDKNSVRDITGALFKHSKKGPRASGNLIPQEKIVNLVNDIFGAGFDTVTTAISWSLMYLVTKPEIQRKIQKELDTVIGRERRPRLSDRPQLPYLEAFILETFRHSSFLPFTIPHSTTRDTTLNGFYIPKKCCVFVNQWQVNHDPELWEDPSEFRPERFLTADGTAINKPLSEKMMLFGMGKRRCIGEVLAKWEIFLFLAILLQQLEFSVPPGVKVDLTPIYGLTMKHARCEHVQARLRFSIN

Consider `CCCCOC(=O)c1cc2c(cn1)[nH]c1ccccc12`, for which the Potency in [1] is 0.158 µM (active); in assay [2], above 46 µM; in [3], above 46 µM; in [5], 7.94 µM (active); in assay [7] it was 5.01 µM (active). The Potency entry in assay [4], in assay [6], in [8], in assay [9] and in assay [10] was “inactive” in each case.

Regarding `CC[N+](CC)(CC)CCOc1ccc(/C=C\c2ccccc2)cc1`, the Potency in assay [1] was 31.6 µM (active); in [2], above 46 µM; in [3], above 46 µM; in assay [12], 7.94 µM (active). The Potency entry in assay [4], in assay [11], in assay [13], in assay [8], in assay [9] and in assay [10] was “inactive” in each case.

With `CC1(C)C(=O)NC2=C1C(=O)C(=O)c1ccccc12`, the Potency in assay [1] is 3.16 µM (active); in assay [2], above 46 µM; in assay [3], above 46 µM; in [12], 2.51 µM (active); in assay [13], 0.891 µM (active). The Potency result in assay [11], in assay [6], in [8], in [9] and in assay [10] was “inactive” in each case.

Turning to `CNCCCCCCCCSc1nc(C(C)C)ccc1C(=O)c1cccs1`, the Potency is 31.6 µM (active) in assay [1]; above 46 µM in assay [2]; above 46 µM in assay [3]; 2.51 µM (active) in assay [14]; 0.0063 µM (active) in assay [12]. Also, the Potency result in assay [4], in assay [9] and in [10] was “inactive” in each case.

Consider `COc1ccccc1N1CCN(CCN2C(=O)c3ccccc3C(C)(C)C2=O)CC1`, for which the results for the Potency in [1], in assay [2] and in assay [3] were 39.8 µM (active), above 46 µM and above 46 µM, respectively. Moreover, the Potency entry in assay [4], in [11], in assay [6], in assay [13], in [8] and in assay [9] was “inactive” throughout. In [10], the Potency result is “inactive”.

As to `c1ccc2sc(N3CCN(Cc4ccc5c(c4)OCO5)CC3)nc2c1`, the Potency is 1 µM (active) in assay [1], above 46 µM in [2], above 46 µM in assay [3] and 0.631 µM (active) in [14]. The Potency result in assay [4], in assay [6], in [13], in assay [8], in [9] and in assay [10] was “inactive” each time.

On to `CCOC(=O)C1=C(N)Oc2ccc(Br)cc2[C@@H]1[C@@H](C#N)C(=O)OCC`, for which the Potency in assay [1] is 0.251 µM (active); in [2], above 46 µM; in [3], above 46 µM. Further, the Potency result in assay [4], in assay [11], in [8], in assay [9] and in [10] was “inactive” each time.

As for `COc1ccc2[nH]c(C(=O)c3ccccc3)cc2c1`, the Potency is 0.1 µM (active) in assay [1], above 46 µM in [2] and above 46 µM in assay [3]. Moreover, the Potency result in assay [8], in [9] and in [10] was “inactive” throughout.

Consider `O=C1c2ccccc2CC[C@H]1CNCCc1ccc(O)cc1`, for which the Potency is 20 µM (active) in assay [1]; above 46 µM in assay [2]; above 46 µM in assay [3]; 0.398 µM (active) in assay [12]; 25.1 µM (active) in assay [15]. In addition, the Potency result in assay [11], in assay [6], in assay [8], in assay [9] and in [10] was “inactive” throughout.
